# CHRM1 agonist – human M1 muscarinic receptor agonists, primary screen, Fluo-8 calcium fluorescence, CHO-K1 cells, HTS; activation, % at 3 µM; CHO-K1 hM1, agonist mode; 0% DMSO, 100% acetylcholine EC100; AID 588814, 2011; actives 0.33% (n = 360,000);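 active means activation above the run's mean compound activation plus 3 SD, cut at about 16% in these data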;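 further: peak over basal fluorescence ratio within a 140 s kinetic read after compound addition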
# Target sequence (P11229 whole entry, looked up): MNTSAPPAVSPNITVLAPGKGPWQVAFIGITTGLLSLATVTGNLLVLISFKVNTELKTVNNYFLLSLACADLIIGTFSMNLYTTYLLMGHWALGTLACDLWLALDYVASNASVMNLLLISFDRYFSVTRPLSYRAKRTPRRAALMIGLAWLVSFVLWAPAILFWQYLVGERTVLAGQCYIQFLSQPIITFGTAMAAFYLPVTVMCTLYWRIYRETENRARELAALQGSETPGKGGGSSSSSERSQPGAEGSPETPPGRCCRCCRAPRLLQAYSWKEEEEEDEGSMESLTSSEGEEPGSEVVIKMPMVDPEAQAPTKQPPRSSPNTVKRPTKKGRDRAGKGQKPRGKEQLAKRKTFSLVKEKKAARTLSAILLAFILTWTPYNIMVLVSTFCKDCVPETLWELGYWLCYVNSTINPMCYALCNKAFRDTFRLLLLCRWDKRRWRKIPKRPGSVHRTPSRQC
# CHRM1 antagonist – human M1 muscarinic receptor antagonists, primary screen, CHO-K1 cells, Fluo-8 calcium fluorescence, 1536-well. actives 1.3% (n = 360,000). Muscarinic acetylcholine receptor M1 (Homo sapiens), P11229. inhibition, % at 3 µM. AID 588852, 2011. CHO-K1 hM1, ACh EC80 antagonist;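 active means percent inhibition above its own plate's cutoff, namely the mean of that plate's compound wells plus 3 SD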;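 further: peak over basal fluorescence ratio during 140 s after agonist addition; 0% = ACh EC80 plus DMSO and 100% = DMSO alone without agonist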
# M1 PAM parental – nonselective calcium activators in parental CHO-K1 cells, primary screen, counter-screen for M1 PAM project, cell-based, Fluo-8 calcium fluorescence, full deck, 1536-well | ATP EC20; 0% at ATP EC20, 100% at ATP max | activation, % at 3 µM | actives 0.02% (n = 360,000);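 active means activation above the run cutoff, the mean activation of all test compounds plus 3 SD, cut at about 40% in these data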;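 further: peak over basal fluorescence ratio in a 140 s read after ATP addition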
# M1 ag parental – counter-screen for M1 agonists: effect in parental CHO-K1 cells | Fluo-8 calcium fluorescence; scaled to maximal ATP response, vehicle zero | activation, % at 3 µM | actives 0.48% (n = 360,000) | AID 602248, 2012; in the data active means activation above about 15%;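 further: untransfected CHO-K1 host cells lacking M1 receptor as counterscreen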
# CHO-K1 Ca antag – counter-screen for M1 antagonists: effect in parental CHO-K1 cells; ATP-induced calcium, Fluo-8 fluorescence; AID 602250; actives 0.6% (n = 360,000); inhibition, % at 3 µM;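 active means inhibition above a per-plate cutoff, the plate's mean sample inhibition plus 3 SD, cut at about 24% in these data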;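 further: 0% = DMSO plus EC80 ATP and 100% = DMSO alone without ATP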
# M1 PAM – human M1 muscarinic receptor positive allosteric modulators, primary screen, CHO-K1 cells, Fluo-8 calcium fluorescence, 1536-well; CHO-K1 hM1, ACh EC20; 0% = ACh EC20, 100% = maximal ACh; activation, % at 3 µM; actives 0.088% (n = 360,000); AID 588819, 2011; in the data active means activation above about 19%, passing the limit was not always enough
# An asterisk follows results filed as active; . = not tested or not shown. This is a sample that favours compounds with a hit; in the whole collection about 2.3% have one here.
SMILES,CHRM1 agonist,CHRM1 antagonist,M1 PAM parental,M1 ag parental,CHO-K1 Ca antag,M1 PAM
O=C(Cc1cc2ccccc2o1)NCc1ccc(F)cc1,-2,-12,-8,0,-13,5
CC(C)C(O)(C#CCN1CCCCC1)c1ccccc1 (stereo not drawn),-9,99*,11,2,-11,-24
S=C(Nc1ccc(Br)cc1)Nc1ccc2c(c1)OCCO2,-1,31*,-15,3,1,-11
O=C(CSc1nnc(-c2cccc(Br)c2)o1)NCC1CCCO1 (stereo not drawn),0,1,-12,0,26*,5
CC(=O)c1cccc(NC(=S)N2CCN(S(=O)(=O)c3ccccc3)CC2)c1,-5,4,15,1,-4,-3
N#CC1=C(N)Oc2cc(O)c(Cl)cc2C1c1ccccc1F (stereo not drawn),26*,20,-6,2,-7,-15
O=C(OCCCOC(=O)c1cc[n+]([O-])cc1)c1cc[n+]([O-])cc1,3,-6,-20,0,7,26*
CC1=CC(C)(C)N(C(=O)c2ccccc2)c2ccc(C)cc21,28*,-8,31,10,-2,6
Cc1cc(C)c2nc(N3CCC(C(=O)N4CCCC4)CC3)sc2c1,-8,37*,1,0,-19,-23
CCN(CC)CCCNC(=O)C1c2ccccc2Oc2ccccc21,-9,49*,18,1,-7,-26
CC(C)C(=O)Nc1ccc(C(=O)Nc2ccc(S(=O)(=O)N3CCOCC3)cc2)cc1,-1,-21,15,0,-3,11
COC(=O)C1CCCCN1C(=O)c1cc(COc2cccc3cccnc23)on1 (stereo not drawn),-3,-14,5,2,9,12
CC1(NC(=O)Nc2cccc(Br)c2)CCS(=O)(=O)C1 (stereo not drawn),2,-6,6,3,-4,6
COc1ccc(CCNC(=O)c2ccc(CN3CCC(Cc4ccccc4)CC3)cc2)cc1OC,-7,48*,6,1,1,-26
Cc1ccc(S(=O)(=O)NCc2ccc(C(=O)N3CCN(c4ccc([N+](=O)[O-])cc4)CC3)cc2)cc1,-1,29,-2,10,6,-11
COc1ccc(CCNC(=O)c2ccc(NC(=O)CC3SC(N4CCCCC4)=NC3=O)cc2)cc1 (stereo not drawn),-3,3,-11,1,2,-3
CN1CCN(c2ccccc2NC(=O)c2ccccc2F)CC1,-7,-12,20,2,-14,7
CCOc1ccc(/C=N/NC(=O)CN2CCCCC2)cc1OCC,-4,-12,1,0,-5,7
COC(=O)c1cc(C(=O)OCC(=O)NC(=O)c2ccccc2)cc([N+](=O)[O-])c1,-2,28*,4,0,5,2
Cc1nnc(N2CCCC(C(=O)NCc3ccc(OC(C)C)cc3)C2)c2nn(-c3ccccc3)c(C)c12 (stereo not drawn),-6,41*,12,-1,-22,-20
CC(C)Oc1ccc(C(=O)Nc2ccc(N3CCCC3)cc2)cc1,-9,29*,-6,-1,12,-13
O=C1C(Sc2ccccc2)=C[C@@]2(O)CC[C@@H](O)[C@]1(Sc1ccccc1)[C@H]2O,.,.,13,1,-15,.
CN(Cc1nccn1C)C(=O)c1ccc(OC2CCN(CCc3ccccc3)CC2)cc1,-6,47*,-18,0,5,-19
C[N+]12CCC(CC1)C(OC(=O)C(O)(c1ccccc1)c1ccccc1)C2 (stereo not drawn),-7,98*,29,2,-9,-26
Clc1ccccc1CN(Cc1ccccc1)c1ncnc2nc[nH]c12,-4,-5,16,2,3,-6
O=C1NC(=S)NC1=Cc1ccc(Cl)cc1Cl,-2,-3,-14,0,26*,1

# Assay outcomes (PubChem)
